Screening results (PubChem)
Most compounds without a hit are left out; they make up all but 2.5% or so of the library.
NSD2 HMT inh – blocks human histone methyltransferase NSD2; NSD2 peptide methylation, AlphaScreen, 120 min; 310,000 tested, 0.54% active; O96028; inhibition, % at 12.5 µM; in the data active = inhibition above about 50%
AF4-AF9 inh – blocks AF4 peptide binding to human AF9; AlphaScreen, biotin-AF4 peptide binding to FLAG-AF9; P42568; AID 651704; 350,000 tested, 0.47% active; inhibition, % at 10 µM;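 active = every replicate reaching a set inhibition limit, whatever the replicate mean, cut at about 25% in these data; inconclusive = mean inhibition reaches that limit but some replicates miss it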;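 also: 0% = plate neutral control median and 100% = total signal loss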
rRNA inh HTS – inhibitors of bacterial rRNA selective over humanized ribosomes; E. coli WT GFP vs humanized-ribosome RFP mutants, fluorescence, 24 h; stronger effect = lower value; DMSO median 0, no signal -100; 350,000 tested, 1.6% active; GFP signal change (wild-type ribosome), % (concentration not given with the values); AID 720706;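 active = significant combined selectivity score with lowered wild-type GFP, culture density cut under 30%, mutant RFP and density less affected; inactive = any of these conditions unmet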
RAD52 anneal inh – blocks human RAD52 DNA annealing; P43351; recombinant RAD52 DNA annealing, FRET fluorescence; inhibition, % at 18.7 µM; 360,000 tested, 0.46% active;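 active = every replicate showing at least 50% inhibition; inconclusive = mean inhibition at least 50% but not in every replicate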
CASP6 VEID inh – caspase-6 (human) enzyme inhibition. purified caspase-6, Z-VEID-R110 cleavage fluorescence. P55212. 350,000 tested, 0.53% active. inhibition, % at 12.5 µM;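 active = mean inhibition across replicates at least about 35%, with every replicate also reaching that limit, limit read from the data; inconclusive = only one of the two criteria met; inactive = neither criterion met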;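 also: 0% = median of neutral control wells and 100% = no fluorescence left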
Target sequence (P55212 24-179 limits assumed): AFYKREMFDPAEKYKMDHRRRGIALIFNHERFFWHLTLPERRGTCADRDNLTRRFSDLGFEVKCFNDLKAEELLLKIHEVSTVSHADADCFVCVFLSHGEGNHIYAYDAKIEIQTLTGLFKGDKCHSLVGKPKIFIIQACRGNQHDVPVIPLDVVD
Target sequence (P55212 194-293 limits assumed): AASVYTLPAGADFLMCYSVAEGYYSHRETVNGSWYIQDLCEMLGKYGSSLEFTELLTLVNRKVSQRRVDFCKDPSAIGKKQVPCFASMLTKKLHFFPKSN
* hit, by the source's call.

For COc1ccc(-c2csc(NC(=S)NC(=O)/C=C/c3ccco3)n2)cc1OC the results were NSD2 HMT inh -2, AF4-AF9 inh 5, rRNA inh HTS -14, RAD52 anneal inh -6 and CASP6 VEID inh 3.
Screening O=S1(=O)c2ccc(Br)cc2OCCC2CCCCN21 (centres undefined) returned AF4-AF9 inh 0, rRNA inh HTS -21*, RAD52 anneal inh -12 and CASP6 VEID inh 1.
Screening C[C@@H]1CN([C@H](C)CO)C(=O)c2cccc(NC(=O)CCCCCC(=O)Nc3ccccc3N)c2O[C@@H]1CN(C)C(=O)NC1CCCCC1 returned AF4-AF9 inh 6, rRNA inh HTS 0, RAD52 anneal inh 11 and CASP6 VEID inh 1.
N[C@H]1CC[C@H](CCn2cc(C3CC3)nn2)O[C@@H]1CO was read as AF4-AF9 inh -9, rRNA inh HTS 2, RAD52 anneal inh -19 and CASP6 VEID inh 0.
For O=[N+]([O-])c1c(Nc2cccc(O)c2)cc(Cl)c2nonc12 the results were NSD2 HMT inh 20, AF4-AF9 inh 5, rRNA inh HTS -45*, RAD52 anneal inh 2 and CASP6 VEID inh 7.
For C[C@@H]1CN([C@H](C)CO)C(=O)Cc2cc(NC(=O)Nc3ccccc3)ccc2O[C@@H]1CN(C)CC1CC1 the results were rRNA inh HTS -9.
For Cn1c(=O)c([N+](=O)[O-])c(NCc2ccccc2Cl)c2ccccc21 the results were NSD2 HMT inh -6, AF4-AF9 inh 2, rRNA inh HTS -29*, RAD52 anneal inh -7 and CASP6 VEID inh 1.
`CNC[C@H]1OCCCC[C@H](C)Oc2ccc(NC(=O)c3ccccc3)cc2C(=O)N([C@H](C)CO)C[C@H]1C` gave rRNA inh HTS 7.
Cc1ccc(NC2=C(N3CCCCC3)C(=O)c3ccccc3C2=O)cc1 was read as NSD2 HMT inh 51*.
COCC(=O)N(C)C[C@H]1Oc2cc(C#CC3CCCC3)ccc2S(=O)(=O)N([C@H](C)CO)C[C@H]1C was read as rRNA inh HTS 1.
`CCOC(=O)C1CCN(c2c(NCCCN(CC)c3ccccc3)c(=O)c2=O)CC1` gave NSD2 HMT inh 0.
For CCOc1ccc(CCNC(=O)CCn2ccc3cc(S(=O)(=O)N4CCCC4)ccc32)cc1 the results were NSD2 HMT inh -4, AF4-AF9 inh 0, rRNA inh HTS -21*, RAD52 anneal inh -6 and CASP6 VEID inh 0.
For O=C(COC(=O)C12CC3CC(CC(Br)(C3)C1)C2)Nc1c(F)cccc1F the results were NSD2 HMT inh -2, AF4-AF9 inh 0, rRNA inh HTS -27*, RAD52 anneal inh -3 and CASP6 VEID inh -2.
Screening O=C1NCCOCn2nncc2CC[C@H]1Cc1ccccc1 returned rRNA inh HTS 3.
For C[C@@H]1CN([C@@H](C)CO)C(=O)c2cccc(NS(=O)(=O)c3ccccc3)c2O[C@H]1CN(C)Cc1ccc(-c2ccccc2)cc1 the results were AF4-AF9 inh 4, rRNA inh HTS 4, RAD52 anneal inh -10 and CASP6 VEID inh 0.
`C[C@@H]1CN([C@H](C)CO)C(=O)c2cccc(NC(=O)c3ccc(-c4nccs4)cc3)c2O[C@H]1CN(C)C(=O)NC1CCCCC1` gave AF4-AF9 inh -1, rRNA inh HTS 0, RAD52 anneal inh 4 and CASP6 VEID inh 0.
For O=C(N/N=C/c1ccccc1)c1cc(-c2ccc3c(c2)OCO3)n[nH]1 the results were NSD2 HMT inh 1, AF4-AF9 inh 1, rRNA inh HTS -20*, RAD52 anneal inh -14 and CASP6 VEID inh 2.
For Cc1ccc(S(=O)(=O)N[C@@H]2CC[C@H](CCNC(=O)CN3CCOCC3)O[C@H]2CO)cc1 the results were AF4-AF9 inh 1, rRNA inh HTS 3, RAD52 anneal inh -6 and CASP6 VEID inh 1.
For C[C@H]1CN([C@@H](C)CO)C(=O)c2cccc(NC(=O)c3cnccn3)c2O[C@@H]1CN(C)S(=O)(=O)c1ccccc1 the results were rRNA inh HTS 1.
`O=C1C(N2CCOCC2)=C(n2nnc3ccccc32)C(=O)c2ccccc21` gave NSD2 HMT inh 117*.
C[C@H](CO)N1C[C@H](C)[C@H](CN(C)C(=O)Nc2ccc(F)cc2)Oc2c(NC(=O)c3nc4ccccc4s3)cccc2C1=O was read as AF4-AF9 inh 6, rRNA inh HTS -6, RAD52 anneal inh -9 and CASP6 VEID inh -1.
Screening O=C(c1ccccn1)N1CC[C@@H]2[C@@H](CO)Nc3ccc(-c4ccccc4F)cc3[C@@H]21 returned rRNA inh HTS -1.
For O=C1C(Nc2ccccc2)=C(N2CCCCC2)C(=O)c2ccccc21 the results were NSD2 HMT inh 94*.
`CCCN1C[C@@H](C)[C@@H](OC)CN(C)C(=O)c2ccc(NC(=O)Nc3cccc(OC)c3)cc2OC[C@@H]1C` gave AF4-AF9 inh -3, rRNA inh HTS 1, RAD52 anneal inh 68* and CASP6 VEID inh 1.
Screening O=c1cc(SCc2ccccc2)nc[nH]1 returned NSD2 HMT inh -5, AF4-AF9 inh 38*, RAD52 anneal inh -7 and CASP6 VEID inh -2.
C[C@@H]1CN([C@@H](C)CO)C(=O)c2cc(NC(=O)c3ccccc3)ccc2O[C@@H](C)CCCCO[C@H]1CN(C)CC1CCCCC1 was read as AF4-AF9 inh 27*, rRNA inh HTS 0, RAD52 anneal inh 6 and CASP6 VEID inh 2.
Screening C[C@H]1CN([C@@H](C)CO)C(=O)c2cc(C#CCN(C)C)cnc2O[C@H]1CN(C)C(=O)c1ccc2c(c1)OCO2 returned AF4-AF9 inh 0, rRNA inh HTS 4, RAD52 anneal inh 5 and CASP6 VEID inh 57*.
For Oc1ccc2c(c1)OCC1(O)Cc3cc(O)c(O)cc3C21 (centres undefined) the results were AF4-AF9 inh 26*, RAD52 anneal inh -24 and CASP6 VEID inh 31.
`Cc1cc2[nH]c3ccccc3c2c(C)n1` gave NSD2 HMT inh 1, AF4-AF9 inh 4, rRNA inh HTS -10, RAD52 anneal inh -15 and CASP6 VEID inh -2.
For Cc1ccc(-c2csc(NC(=O)CCNC(=O)c3ccco3)n2)cc1 the results were NSD2 HMT inh 1, AF4-AF9 inh -1, rRNA inh HTS -36*, RAD52 anneal inh -24 and CASP6 VEID inh 1.
`CC(C)Oc1ccc(OCCn2c(=S)[nH]c3c(N)ncnc32)cc1` gave NSD2 HMT inh 3, AF4-AF9 inh -3, rRNA inh HTS -31, RAD52 anneal inh -1 and CASP6 VEID inh -5.
O=C(O)c1cc([N+](=O)[O-])cc2c1C=Cc1ccccc1O2 was read as NSD2 HMT inh 4, AF4-AF9 inh -1, rRNA inh HTS -5, RAD52 anneal inh -3 and CASP6 VEID inh 38*.
